Measurements from the supplement of paper PMC12636033.
± gives the standard deviation of the averaged measurements. Over roughly 33,000 sequences, “E-score (rank enrichment, -0.5 to 0.5)” has its median near -0.0043; the highest 2% begin near 0.24. Shown is part of a subset that was picked to be rich in the highest values.

What follows are sequences tested on 2Sp-muMax20 (muMax20 with two 2,6-bis(methyl)pyridine Cys staples) (assay: PBM 8-mer E-score (E-score (rank enrichment, -0.5 to 0.5)); higher = stronger preferential binding).
Protocol: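 Protein binding microarray (universal PBM chip covering all 10-mers in fixed probe flanks) with chemically synthesized human Max(13-93) bHLH-LZ analogs (not full-length Max) bearing noncanonical residues (hArg, Tha, Aib, Nle at 65) and aromatic Cys staples. Read-out per 8-mer (and its reverse complement): E-score (rank-based enrichment, -0.5 to 0.5) and Z-score of median probe intensity.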

Row | Sequence | PBM 8-mer E-score
1 | ATATTTAA | 0.334 ± 0.019
2 | AAATTATC | 0.199 ± 0.084
3 | CTCATGCC | 0.0321 ± 0.035
4 | AAGGCCGC | -0.0467 ± 0.032
5 | AAAGGCCC | -0.012 ± 0.043
6 | CACCGCGG | -0.121 ± 0.021
7 | GTTACATA | 0.106 ± 0.096
8 | TTATTAAA | 0.166 ± 0.054
9 | GTTAACTA | 0.2576 ± 0.002
10 | AAAAGGCC | 0.3 ± 0.0042
11 | AAGCACTA | 0.0985 ± 0.0016
12 | ACTTCCGG | -0.229 ± 0.1
13 | GCTAAACA | -0.106 ± 0.062
14 | CATGCAAG | 0.103 ± 0.05
15 | AATGCGTC | -0.0127 ± 0.03
16 | AATATTCT | 0.231 ± 0.057
17 | ACATACAT | 0.252 ± 0.054
18 | GAGTCTAC | -0.125 ± 0.044
19 | ACATCATC | 0.047 ± 0.02
20 | CATAATAC | 0.249 ± 0.028
21 | TATAGTGA | 0.249 ± 0.048
22 | TATACAAA | 0.256 ± 0.065
23 | CATGGCCA | 0.0303 ± 0.016
24 | AATGACAA | 0.179 ± 0.025
25 | GCGGCCAC | -0.292 ± 0.061

Row | Sequence | PBM 8-mer E-score
26 | ACCAATCA | -0.0682 ± 0.088
27 | GGCGGACC | -0.233 ± 0.004
28 | CAAATGTA | 0.188 ± 0.012
29 | CGTCGGCA | -0.197 ± 0.056
30 | CTACAAGC | -0.0442 ± 0.059
31 | GTCCCCAC | 0.021 ± 0.043
32 | CATGTGGC | 0.173 ± 0.13
33 | AATATGGC | 0.302 ± 0.044
34 | CAAAGGCC | 0.0557 ± 0.1
35 | CAAATCAA | 0.237 ± 0.0084
36 | GATATAAA | 0.191 ± 0.046
37 | CGAATGCC | -0.0493 ± 0.096
38 | CCCCGCCA | 0.246 ± 0.071
39 | CGCCCACC | 0.274 ± 0.055
40 | ACCAATAT | 0.258 ± 0.045
41 | AATTATCA | 0.198 ± 0.045
42 | GGGTAAAA | 0.146 ± 0.043
43 | AATGATAT | 0.241 ± 0.01
44 | CCCCAAGA | 0.144 ± 0.023
45 | AGCGCAAT | -0.0106 ± 0.054
46 | ATTAGAAA | -0.0714 ± 0.083
47 | AGTCATAA | 0.037 ± 0.035
48 | GTGCATTA | 0.156 ± 0.042
49 | AGTTGCAG | 0.122 ± 0.058
50 | ATATTAGA | 0.235 ± 0.012

Row | Sequence | PBM 8-mer E-score
51 | AGCATGCT | 0.332 ± 0.036
52 | ACCACTTC | 0.0215 ± 0.0022
53 | CTGGGTGA | -0.0861 ± 0.036
54 | AAAATAGC | -0.0165 ± 0.011
55 | ACATGTGA | 0.312 ± 0.0028
56 | GTATTATA | 0.259 ± 0.053
57 | ACATGTAA | 0.24 ± 0.04
58 | CGCGTGAG | 0.219 ± 0.012
59 | CATATAAG | 0.168 ± 0.061
60 | AAAAGTGG | 0.159 ± 0.0062
61 | GTTATAGA | 0.175 ± 0.05
62 | AAAATCAA | -0.044 ± 0.037
63 | ACCGCGTG | 0.284 ± 0.038
64 | AAACGTGT | 0.077 ± 0.06
65 | ATAAGGTC | 0.238 ± 0.051
66 | CTTTTGTA | 0.0481 ± 0.15
67 | TATATTAA | 0.211 ± 0.059
68 | GTAGCTTA | 0.179 ± 0.047
69 | AATCAGGA | 0.0255 ± 0.037
70 | CTACCCTC | 0.0414 ± 0.062
71 | ACGTGTAG | 0.0238 ± 0.1
72 | CTTGTATC | 0.141 ± 0.019
73 | CAGTGGCA | -0.004 ± 0.031
74 | GCATGCAC | 0.216 ± 0.023
75 | CCACATAA | 0.0944 ± 0.027

Row | Sequence | PBM 8-mer E-score
76 | ATGTGTTA | 0.197 ± 0.14
77 | CGCCTATC | 0.0914 ± 0.054
78 | ATACATAC | 0.0484 ± 0.023
79 | GTTAAATA | 0.296 ± 0.026
80 | ATAGCCGA | -0.00055 ± 0.0078
81 | ATACGCAG | 0.0458 ± 0.043
82 | ACCATATA | 0.23 ± 0.082
83 | CATGTATA | 0.165 ± 0.0069
84 | CAGCGAAA | -0.113 ± 0.0075
85 | CTAAAAGC | -0.0267 ± 0.036
86 | CGAATTTA | 0.131 ± 0.035
87 | GTGGGCGA | 0.263 ± 0.088
88 | ACCTGCCA | -0.188 ± 0.047
89 | GTGGTAAA | -0.0637 ± 0.0084
90 | AACGCCCT | -0.0766 ± 0.052
91 | TAGCCCAA | 0.0851 ± 0.013
92 | AATGTACA | 0.0795 ± 0.02
93 | AAGCTTAA | -0.0812 ± 0.033
94 | ATATTAAT | 0.318 ± 0.08
95 | CCACAGTA | 0.0513 ± 0.067
96 | CTTATGAC | 0.0201 ± 0.0061
97 | ACGTGGCT | 0.238 ± 0.019
98 | CCCCCGCC | -0.0595 ± 0.056
99 | ATGGGGTA | 0.239 ± 0.05
100 | ATAGTATC | 0.0888 ± 0.11

Row | Sequence | PBM 8-mer E-score
101 | CGGTCGTC | -0.18 ± 0.017
102 | AACACATG | 0.224 ± 0.05
103 | CTCCCAAA | 0.143 ± 0.084
104 | CCAAGAGC | -0.0397 ± 0.036
105 | GCACGCGA | 0.0689 ± 0.0054
106 | CCATAGTA | 0.144 ± 0.0076
107 | CTAAGTTA | 0.0843 ± 0.017
108 | GTGCGTTA | 0.00978 ± 0.021
109 | TCGTGTCA | -0.0282 ± 0.02
110 | ATGTAGAA | 0.246 ± 0.053
111 | TCATGTAA | 0.0907 ± 0.036
112 | CATTCACA | 0.248 ± 0.016
113 | CCCACCCA | 0.364 ± 0.023
114 | AAAAAGGC | 0.00635 ± 0.045
115 | AGTATCTA | 0.3 ± 0.034
116 | CCTAGTAG | 0.00183 ± 0.043
117 | CCCCCGAA | -0.24 ± 0.13
118 | CCGCCCCC | -0.261 ± 0.11
119 | ATTGCGCA | 0.124 ± 0.033
120 | GCCACTTA | 0.0747 ± 0.039
121 | AACATATA | 0.269 ± 0.036
122 | AGGTGGCA | -0.0941 ± 0.015
123 | GGTGAAAA | -0.00809 ± 0.034
124 | GACTAGCA | 0.102 ± 0.099
125 | GAACGCAC | -0.0274 ± 0.025

Row | Sequence | PBM 8-mer E-score
126 | AAAAAGCC | 0.0819 ± 0.062
127 | AAACGAGG | 0.0592 ± 0.027
128 | CAAAAGGC | 0.0445 ± 0.053
129 | AGTCGGGC | -0.144 ± 0.022
130 | ATACAAGC | 0.252 ± 0.076
131 | TACTGCTA | 0.126 ± 0.038
132 | ATTCATTA | 0.176 ± 0.007
133 | CACGATAA | 0.0394 ± 0.0045
134 | GGGTGGGA | 0.297 ± 0.0041
135 | AACCCACG | 0.17 ± 0.037
136 | GCCCGGGA | -0.254 ± 0.03
137 | ACCTGTGC | -0.0312 ± 0.029
138 | ACCCCACG | 0.0387 ± 0.033
139 | CGTATCTA | 0.000215 ± 0.053
140 | AAATGTAG | 0.134 ± 0.1
141 | ATATTAGC | 0.166 ± 0.0073
142 | GCGGCGTA | 0.0259 ± 0.057
143 | ATGGGCGA | 0.0316 ± 0.058
144 | AACCCGCC | 0.128 ± 0.019
145 | CCCCTGCG | -0.168 ± 0.0048
146 | ATCCAGTA | 0.134 ± 0.028
147 | ACATACAC | 0.0759 ± 0.032
148 | TATTAACA | 0.218 ± 0.011
149 | GTGATGTA | 0.268 ± 0.018
150 | TATAATCA | 0.248 ± 0.026

Row | Sequence | PBM 8-mer E-score
151 | ATATGACA | 0.25 ± 0.012
152 | CTGGGGAA | -0.125 ± 0.026
153 | CCTATATC | -0.0131 ± 0.064
154 | GATTAATA | 0.274 ± 0.062
155 | CCCGTGAG | -0.225 ± 0.016
156 | CGAGGAAG | -0.0173 ± 0.064
157 | AATGCTGT | -0.0251 ± 0.073
158 | GTAAAACA | 0.174 ± 0.056
159 | AAGGGGCT | 0.271 ± 0.019
160 | CTGATACA | -0.0277 ± 0.11
161 | AGTGGGGA | 0.245 ± 0.011
162 | AACACACG | 0.0266 ± 0.031
163 | CTCCCCCA | -0.103 ± 0.12
164 | GTCTGGAA | -0.0499 ± 0.016
165 | AAATAGCC | 0.155 ± 0.026
166 | CCTTTTCA | 0.29 ± 0.03
167 | ATCACTTG | 0.101 ± 0.072
168 | CGAAGTGC | 0.0928 ± 0.034
169 | AAATCCAA | 0.0276 ± 0.05
170 | CGCCTAGA | -0.246 ± 0.079
171 | GTTCTTTA | 0.000435 ± 0.15
172 | GTGGGCCA | -0.0973 ± 0.051
